Experimental data published in PubChem BioAssay AID1117319 (Southern Research Institute, 2015).
“And” between values parts separate entries of the source, which are not always exact repeats. Equal entries are not always repeated. About 1,500 (0.58%) of roughly 260,000 compounds were called active. Not shown: some 5% with an inconclusive outcome.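 Rule for the calls: active = inhibition above a set limit at one or more doses, reproduced on every date tested; inconclusive = results disagree between test dates, or hit never tested in dose response; inactive = the rest.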 The list is a sample of the results. Results with a measured potency or affinity are listed apart.

Molecular target: Virion infectivity factor (Human immunodeficiency virus type 1 group M subtype B (isolate BH10)) + Virion infectivity factor (Human immunodeficiency virus type 1 group M subtype B (isolate BRU/LAI)) + Virion infectivity factor (Human immunodeficiency virus type 1 group M subtype B (isolate PCV12)) + Virion infectivity factor (Human immunodeficiency virus type 1 group M subtype B (isolate HXB2)) + DNA dC->dU-editing enzyme APOBEC-3G (Homo sapiens) (UniProt P69720+P69721+P69722+P69723+Q9HC16)
Experiment: HIV-1 Vif–A3G interaction blockers – biochemical, TR-FRET, GST-Vif 1-94, biotin-A3G peptide, dose response retest, primary screen (AID 1117319);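 note: Vif residues 1-94 fused to GST binding biotinylated APOBEC3G peptide 110-148; 0% = full assay without inhibitor and 100% = GST in place of GST-Vif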
Settings: TR-FRET GST-Vif / biotin-A3G peptide binding; hits give high values

inhibition, inactive:
CN(C)c1nc(NNC(=O)c2ccccc2)nc(N(C)C)n1 -5.34%
C=CCn1c(SCC(=O)Nc2cc(C)on2)nc2sc(C)c(C)c2c1=O -2.76%
C=CCn1c(SCC(=O)c2cccs2)nc2sc(C)c(C)c2c1=O -46.6%
CCN(CC(=O)Nc1c(F)cccc1F)C(=O)c1ccc2c(c1)S(=O)(=O)N=C1CCCCCN12 -6.51%
O=C(/C=C/c1ccc(O)c(O)c1)c1ccccc1O 13.2%
COc1cc(/C=C/C(=O)OCC(=O)NCC2CCCCC2)ccc1O -4.25%
O=C(CCOc1ccccc1)Nc1ccc([N+](=O)[O-])cc1 5.33%
COc1ccc(NC(=O)c2cc(C)nc3ccccc23)cc1S(=O)(=O)N1CCOCC1 -2.24%
COc1ccc(NC(=O)CN(C)C(=O)c2cc(-c3ccc(Cl)cc3)nc3ccccc23)cc1 2.66%
COc1cccc(NC(=O)CN(C)C(=O)c2cc(-c3ccco3)nc3ccccc23)c1 23.7%
Cc1ccc(NC(=O)c2cc(-c3ccco3)nc3ccccc23)cc1S(=O)(=O)N1CCOCC1 32.6%
COc1ccc(NC(=O)CN(C)C(=O)c2cc(-c3ccc(OC)cc3)nc3ccccc23)cc1 -5.94%
CN(CC(=O)Nc1cccc(F)c1)C(=O)c1cc(-c2ccccc2)nc2ccccc12 -4.43%
CCOc1ccc(NC(=O)CN(C)C(=O)c2cc(-c3ccco3)nc3ccccc23)cc1OCC -2.81%
Cc1ccc(NC(=O)CN(C)C(=O)c2cc(-c3ccco3)nc3ccccc23)cc1 55.7%
CC(=O)c1cccc(N/C=C\c2nnnn2-c2ccc(F)cc2)c1 -15.5%
CCOC(=O)c1ccc(-c2c(C)cc3oc(=O)cc(-c4ccccc4)c3c2C)cc1 -7.8%
COc1ccc(C(=O)c2ccc(N(C)C)cc2)c2ccccc12 -5.09%
CN(C)c1ccc(C=O)c(Oc2ccccc2)c1 -6.28%
CCN(CC)CC(O)Cn1c(C)c(-c2ccccc2)c2cc([N+](=O)[O-])ccc21 (stereo unspecified) -3.66%
CC1=NN(c2cccc(F)c2)C(=O)/C1=C/c1ccc(N(C)C)cc1 7.52%
O=[N+]([O-])c1ccc2c(c1)c(-c1ccccc1)nc1nncn12 1.68%
CN(C)c1ccc(C=c2c3ccccc3n3c2c2c([n+]3C)CCCC2)cc1 26.6%
Cc1cccc(C)c1NC(=O)C1CCCN(CCCc2ccccc2)C1 (stereo unspecified) 3.24%
COC(=O)c1ccc(CNC(=O)c2ccc(NS(=O)(=O)c3ccc4[nH]c(=O)[nH]c4c3)cc2)cc1 -7.35%
CCOc1ccc(NC(=O)/C(C=Nc2ccccc2)=C(\C)O)cc1 -3.41%
CCCc1nc(SCC(=O)N2CCCC2)c2ccccc2n1 -0.12%
CC(C)(C)OC(=O)N(CCc1ccccc1)Cc1ccccc1OCc1cccc(NC(=O)C2CCCC2)c1 1.13%
CN(C)CCCNC(=O)C[C@H]1C[C@H](C(=O)N2CCCCC2)[C@@]2(CCc3ccccc3)c3[nH]c4ccc(Cl)cc4c3CCN2C1=O 3.82%
O=C1CC(c2ccco2)CC(O)=C1C=Nc1ccccc1-c1ccccc1 (stereo unspecified) 18.4%
O=C1CC(c2ccco2)CC(O)=C1C=NCCN1CCNCC1 (stereo unspecified) 31.7%
CC(C)C(=O)N1CCN(CCN=CC2=C(O)CC(c3ccco3)CC2=O)CC1 (stereo unspecified) -5.81% and 11.7%
CCc1ccc(N=CC2=C(O)CC(c3ccco3)CC2=O)cc1 (stereo unspecified) -1.68%
O=C1CC(c2ccco2)CC(O)=C1C=NCCN1CCN(C(=O)Nc2ccc(Cl)cc2)CC1 (stereo unspecified) -5.15%
O=C1CC(c2ccccc2)CC(O)=C1C=Nc1ccccc1Cl (stereo unspecified) -5.59%
Cc1ccc(N=CC2=C(O)CC(c3ccco3)CC2=O)cc1 (stereo unspecified) 14.7%
Cc1[nH]nc(N=CC2=C(O)CC(c3ccco3)CC2=O)c1-c1ccc(Cl)cc1 (stereo unspecified) 8.53%
COc1cccc(NC(=O)CC(C)=O)c1 3.45%
CCNc1nc(NC(C)(C)C)nc(SCC(N)=O)n1 -9.57%
O=C(CN(Cc1cccs1)C(=O)CSc1nnc(COc2ccccc2)o1)NC1CCCCC1 3.54%
COc1ccc(C)cc1NC(=S)N1CCN(c2ncccn2)CC1 6.81%
CC1CCN(S(=O)(=O)c2ccc(C(C)C)cc2)CC1 -4.55%
Cc1cn([C@H]2C[C@H](O)[C@@H](CCC(=O)NCc3ccco3)O2)c(=O)[nH]c1=O 3.31%
Cc1cc(NC(=O)c2cc(-c3ccc(O)cc3)on2)no1 -3.11%
C=CCSc1nc2sc(C)c(C)c2c(=O)n1CC=C -3.91%
O=C1C2CCCN2C(c2ccccc2)N1c1ccc(Cl)cc1 (stereo unspecified) 15.8%
O=C1C2CCCN2C(c2cccs2)N1c1ccc(Cl)cc1 (stereo unspecified) -1.78%
COc1ccc(N2C(=O)C3CCCN3C2c2cccs2)cc1 (stereo unspecified) -1.1%
COc1cc(C2N(c3ccccn3)C(=O)C3CCCN32)cc(OC)c1OC (stereo unspecified) -8.96%
O=C(CNC(=O)c1ccc(Br)o1)Nc1cccc(S(=O)(=O)N2CCOCC2)c1 1.25%
CC1CCCCC1NC(=O)c1c(O)nc2ccccn2c1=O (stereo unspecified) -12.1%
COc1ccc(C(=O)Nc2ccc3c(c2)OCCO3)c(OC)c1 1.98%
Cc1ccc(C(=O)n2ncn(C)c2=S)cc1 -5.15%
COC(=O)CN1C(=O)COc2ccc(S(=O)(=O)N3CCCCC3)cc21 -2.76%
Nc1cccc2nc3ccccc3cc12 11.9%
Cc1cc(N)c2ccccc2n1 3.24%
O=C(CN1CCC(C(=O)c2ccc3c(c2)OCCO3)CC1)Nc1ccccc1F 2.56%
COc1cccc(C2NC(=O)c3ccccc3O2)c1OC (stereo unspecified) -1.95%
Cc1cc(-c2nnc(CCC(=O)N(CC3CC3)CC3CCCO3)o2)no1 (stereo unspecified) 0.72%
Cc1ccc(-c2cc(C(=O)Nc3c(C)n(C)n(-c4ccccc4)c3=O)[nH]n2)c(O)c1 23.2%
CC(=O)N1CCN(c2ccc(NCc3cccc4ccccc34)cc2)CC1 28.3%
CC(=O)Nc1ccc(N2CCN(C(C)=O)CC2)cc1 24.9%
CC(=O)N1CCN(c2ccc(NC(=O)c3ccc4c(c3)OCO4)cc2)CC1 18.3%
O=C(c1ccccc1)N1CCN(c2ccc(NCc3ccc4c(c3)OCO4)cc2)CC1 21.7%
Nc1c(C(=O)CSc2nccn2-c2ccc(Cl)cc2)c(=O)[nH]c(=O)n1C1CC1 -3.47%
CC1CCN(CCCCOc2cccc(Br)c2)CC1 -0.02%
COc1cccc(NC(=O)N(C)C[C@H]2OCc3cnnn3CCCC(=O)N([C@H](C)CO)C[C@@H]2C)c1 -12.7%
COc1ccc(Oc2cccc(Cl)c2CNC(=O)CSCC(=O)O)cc1 7.24%
COc1ccc(NC(=O)Cc2c[nH]c3ccccc23)cc1S(=O)(=O)N1CCOCC1 -3.49%
Cc1c(NC(=O)C(C)N2C(=O)C3C4C=CC(C4)C3C2=O)c(=O)n(-c2ccccc2)n1C (stereo unspecified) -0.22%
COc1ccc(C(=O)Cn2nnc(-c3ccccc3NC(=O)C3CCCCC3)n2)cc1 -3.13%
Cc1ccc(OCCCN2C(=O)C(=O)c3cc(C)ccc32)cc1 -4.93%
Cn1nnnc1SCCNS(=O)(=O)c1ccccc1 2.62%
Cc1ccc(Nc2cnn(C34CC5CC(CC(CC(=O)O)(C5)C3)C4)c(=O)c2Cl)cc1 -0.2%
Cc1cccc(Nc2cnn(C34CC5CC(CC(CC(=O)O)(C5)C3)C4)c(=O)c2Cl)c1 5.69%
O=c1[nH]nc(Cc2ccc3ccccc3n2)c2ccccc12 -4.55%
COC(=O)N1CCN(c2ccc(C(C)=O)cc2)CC1 5.12%
Cc1ccc(NC(=O)C2CCCN(S(=O)(=O)c3cnc[nH]3)C2)c(Br)c1 (stereo unspecified) 1.69%
COc1ccc(C(=O)Nc2nc(CC(=O)NCCc3cccc(OC)c3)cs2)cc1 0.4%
COc1cc(/C=C/c2ccc(O)cc2)cc(OC)c1 0.21%
COc1cc(O)cc(/C=C/c2ccccc2)c1 6.25%
CNS(=O)(=O)c1cccc(C(=O)OCC(=O)NC(C)CCc2ccccc2)c1 (stereo unspecified) 1.38%
COC(=O)c1ccc(-n2nnnc2SC)cc1 6.93%
CCOc1ccc(NC(=O)N[C@@H](Cc2ccccc2)C(=O)O)cc1 3.58%
CC(=O)Nc1ccc(NC(=O)CC2Nc3cccc4cccc(c34)NC2=O)cc1 (stereo unspecified) 18%
O=C(CC1Nc2cccc3cccc(c23)NC1=O)Nc1ccc(F)cc1 (stereo unspecified) 19.5%
Cc1ccc(C)c(CSc2nnc(C)c(=O)[nH]2)c1 -5.37%
Cc1nn(CC#N)c(=O)n1-c1ccc(F)cc1 0.42%
O=C(CCS(=O)(=O)c1ccc(Cl)cc1)N1CCN(c2ccc(F)cc2)CC1 -4.61%
O=C(CCS(=O)(=O)c1ccc(Br)cc1)N1CCN(c2ccc(Cl)cc2)CC1 5.94%
COc1ccc(CCN2CCCn3c2nc2c3c(=O)n(CC(N)=O)c(=O)n2C)cc1OC -0.32%
